The structures appear in SMILES notation. Results with a measured potency or affinity are listed apart. Unmarked numbers belong to inactive results. Calls of active or inactive are those of the source.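 The calls were made as follows: active = compounds whose fitted half-maximal effective concentration for blocking dye efflux is below 100 µM; inactive = the rest.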

This assay deals with Benomyl/methotrexate resistance protein (Candida albicans) (UniProt P28873). As to the kind of experiment: CaMdr1 efflux pump inhibitor potency, dose response, singleplex, Cherry Pick2 set (AID 623992). The following applies: S. cerevisiae AD/CaMDR1, Nile Red efflux, flow cytometry; series mostly up to 100 µM; efflux inhibition response: at the top concentration.
Chain of Benomyl/methotrexate resistance protein (Candida albicans) (P28873 whole entry, looked up): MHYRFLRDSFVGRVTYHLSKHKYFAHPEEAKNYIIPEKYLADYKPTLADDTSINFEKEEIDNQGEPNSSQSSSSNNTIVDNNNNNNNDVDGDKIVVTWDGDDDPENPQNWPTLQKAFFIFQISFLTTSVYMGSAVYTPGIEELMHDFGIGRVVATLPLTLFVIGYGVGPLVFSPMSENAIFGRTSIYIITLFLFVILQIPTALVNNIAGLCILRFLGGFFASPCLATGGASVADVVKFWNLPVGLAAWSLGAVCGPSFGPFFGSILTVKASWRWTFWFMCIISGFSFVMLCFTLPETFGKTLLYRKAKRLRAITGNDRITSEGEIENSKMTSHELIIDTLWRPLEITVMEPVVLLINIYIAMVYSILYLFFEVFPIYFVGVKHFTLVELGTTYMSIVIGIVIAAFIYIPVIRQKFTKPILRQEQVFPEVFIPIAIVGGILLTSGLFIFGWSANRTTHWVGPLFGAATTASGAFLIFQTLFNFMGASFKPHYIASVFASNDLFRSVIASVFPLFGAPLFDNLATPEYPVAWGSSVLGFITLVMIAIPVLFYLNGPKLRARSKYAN
Consider `NS(=O)(=O)c1ccc(N2N=C(c3ccccc3)CC2c2ccc(Br)cc2)cc1` (stereo not given), for which the “efflux inhibition response” value is -2.11%. On the same count and under the same terms, under `CCCCCc1cc(=O)oc2c(C(CCN3CCCC(C)C3)c3ccc(N(C)C)cc3)c(OC)cc(OC)c12` (stereo not given) stands -1.98%; under `O=C(CSc1nnc(Cc2cccs2)n1Cc1ccco1)Nc1ccc(Br)cc1`, -1.48%; under `N#CC(C(=O)NCc1ccccc1)c1nc2ccccc2nc1N1CCCC1` (stereo not given), -0.29%.

As for `CC(C)C(=O)N1CCC2(CC1)Oc1ccc(F)cc1C(=O)C21CC(c2ccccc2)=NO1` (stereo not given), the “efflux inhibition response” value is 132%. On the same count and under the same terms, the value for `NC1=NC[C@H](Cc2ccccc2)N1CCCCC1CCCCC1` was -0.87%; that for `NS(=O)(=O)c1ccc(N2N=C(c3ccc(Br)cc3)CC2c2ccc(F)cc2)cc1` (stereo not given) was -1.21%; that for `C[C@H](CO)N1C[C@H](C)[C@@H](CN(C)S(=O)(=O)c2ccccc2)Oc2c(NC(=O)Nc3ccccc3)cccc2C1=O` was 51.3%. Same read-out and setting: under `COc1ccc(CCOC(=O)c2ccc(N)c([N+](=O)[O-])c2)cc1` stands -0.87%; under `COc1ncccc1C(=O)NC1CCCc2c1cnn2-c1cc(C)cc(C)c1` (stereo not given), -0.48%; under `COc1ccc(C2CC(c3cccc(OC)c3)=NN2c2ccc(S(N)(=O)=O)cc2)cc1` (stereo not given), -2.33%. The same measure, in the same setting: under `Cc1ccc(O)c(C(=O)c2cnc3c(c2)CN(C)C(=O)N3)c1` stands 0.89%; under `COc1ccc2sc(-c3ccccc3OC)c(-c3ccc(OCCN(C)C)cc3)c2c1`, 307%. For the molecule `NS(=O)(=O)c1ccc(N2N=C(c3ccccc3)CC2c2cccc(Br)c2)cc1` (stereo not given), the “efflux inhibition response” value is -2.03%. Same read-out and setting: the value for `O=C(C1CCCN(c2ncnc3c2nc2n3CCCCC2)C1)N1CCN(c2cccc(Cl)c2)CC1` (stereo not given) was -0.25%; that for `O=C(c1ccoc1)N1CCC2(CC1)Oc1ccc(F)cc1C(=O)C21CC(c2ccccc2)=NO1` (stereo not given) was 105%; that for `CN1Cc2cc(C(=O)c3ccccc3O)cnc2NC1=O` was -1.55%. For `COc1cc(OC)c2ccc(=O)oc2c1C(CCN1CCCCC1)c1ccc(N(C)C)cc1` (stereo not given), the “efflux inhibition response” value was -0.63%. `O=C(c1ccoc1)N1CCC2(CC1)Oc1ccc(F)cc1C(=O)C21CC(c2ccc(Cl)cc2)=NO1` (stereo not given): the “efflux inhibition response” value is 75.4%.

Turning to `O=C(C[n+]1cc(-c2ccc(Cl)cc2)n2c1CCC2)N1c2ccccc2Sc2ccccc21`, the “efflux inhibition response” value was -1.78%. On the same count and under the same terms, the value for `Cc1ccc2sc(N(CCCN(C)C)C(=O)c3ccc(Br)s3)nc2c1C` was -2.13%. Take `O=C(NCCc1ccc(Cl)cc1)C1CCC(CNc2nc(=S)[nH]c3ccccc23)CC1` (stereo not given): the “efflux inhibition response” value was -0.35%.

`Cc1ccc(O)c(C(=O)c2cnc3c(c2)CN(CCC(C)C)C(=O)N3)c1`: the call was inactive. For the molecule `CCC(Cc1ccccc1)OC(=O)c1ccccc1C(=O)O` (stereo not given), the “efflux inhibition response” value is -0.8%. For the molecule `COc1cccc(-c2sc3ccc(OC)cc3c2-c2ccc(OCCN3CCOCC3)cc2)c1`, the “efflux inhibition response” value was 156%. On the same count and under the same terms, the value for `Cc1cccc2sc(N(CCCN(C)C)C(=O)c3ccc(Cl)s3)nc12` was -0.58%; that for `CC(C)C(=O)N1CCN(c2ccccc2NC(=O)c2ccc3c(c2)OCCO3)CC1` was 0.84%; that for `NC1=NC[C@@H](Cc2ccc(O)cc2)N1CCCCC1CCCCC1` was -0.9%. In the case of `COc1ccc(CNC(=O)C(C#N)c2nc3ccccc3nc2N2CCN(C)CC2)cc1` (stereo not given), the call was inactive.

Turning to `Cc1ccc(CN2C(=O)C(CC(C)C)Nc3ncnc(N4CCN(c5ccccc5)CC4)c32)cc1` (stereo not given), the “efflux inhibition response” value is -1.17%.

Values taken from PubChem BioAssay AID623992 (NMMLSC, 2012).
